Compounds with a hit are over-represented: about 2.8% of the library has one in this group of screens.
POLK inh – inhibitors of human DNA polymerase kappa | purified Pol kappa, fluorescent DNA synthesis assay, 10 min | 400,000 compounds, 0.53% hits | Q9UBT6 | Potency, µM (series often up to 107 µM), hits mostly inhibitors
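50 nM final substrate added after 15 min RT preincubation of 10 nM Pol kappa with compound; fluorescence read at 0 and 10 min.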
POLB inh – DNA polymerase beta (human) inhibition | P06746 | 340,000 compounds, 1.3% hits | Pol beta primer extension/strand displacement, fluorescence kinetic | Potency, µM (top dose mostly 114 µM), most hits filed as inhibitors
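Values derive from four-parameter Hill fits of normalized kinetic data: reads at 0 and 10 min following addition of 50 nM substrate to 10 nM Pol beta preincubated 15 min with compound.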
PI5P4K alpha inh – inhibitors of human PI5P4K alpha; PI5P4Kalpha enzyme, ADP-Glo luminescence, 60 min; hits give low values; AID 652105; 330,000 compounds, 1.2% hits; P48426; max response, %; active = max response of -50% or lower; inconclusive = between -30% and -50%; inactive = -30% or higher; note: value at the top dose of about 77 µM
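Compounds were pin-transferred onto PI5P4Kalpha and substrate in HEPES pH 7.4 buffer with EGTA, CHAPS and 5% DMSO. ATP (5 microM final) started the reaction, which ran 60 minutes at room temperature before ADP-Glo detection.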
POLH inh – inhibitors of human DNA polymerase eta | Q9Y253 | recombinant Pol eta, fluorescent DNA replication assay | Potency, µM (top dose mostly 114 µM), usual class: inhibitors | 390,000 compounds, 1.2% hits | AID 588591
Target sequence (Q9Y253 whole entry, looked up): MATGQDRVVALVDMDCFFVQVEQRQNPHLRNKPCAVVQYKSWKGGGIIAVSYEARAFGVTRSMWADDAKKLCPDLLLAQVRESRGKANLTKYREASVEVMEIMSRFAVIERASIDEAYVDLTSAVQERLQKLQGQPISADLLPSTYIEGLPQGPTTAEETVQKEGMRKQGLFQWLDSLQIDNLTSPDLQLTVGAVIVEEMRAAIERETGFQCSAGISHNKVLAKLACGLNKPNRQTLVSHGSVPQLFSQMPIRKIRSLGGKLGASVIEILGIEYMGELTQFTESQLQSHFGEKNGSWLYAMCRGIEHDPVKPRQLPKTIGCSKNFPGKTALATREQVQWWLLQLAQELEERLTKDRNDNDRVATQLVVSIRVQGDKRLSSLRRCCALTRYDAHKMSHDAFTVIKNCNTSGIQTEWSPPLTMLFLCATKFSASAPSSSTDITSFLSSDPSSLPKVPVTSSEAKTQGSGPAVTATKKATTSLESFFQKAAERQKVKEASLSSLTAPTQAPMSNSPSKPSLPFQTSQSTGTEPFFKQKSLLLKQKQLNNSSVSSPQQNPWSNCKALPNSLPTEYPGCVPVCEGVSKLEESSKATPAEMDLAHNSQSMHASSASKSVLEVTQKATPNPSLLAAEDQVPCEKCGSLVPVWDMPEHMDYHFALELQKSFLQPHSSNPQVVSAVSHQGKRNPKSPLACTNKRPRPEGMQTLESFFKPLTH
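Fluorescent replication assay: 50 nM final substrate added after a 15 min room-temperature compound preincubation with 10 nM enzyme. Signal taken at 0 min and again at 10 min.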
POLI inh – blocks human DNA polymerase iota activity; Q9UNA4; Pol iota fluorescent replication assay, 10 min; Potency, µM (top dose mostly 115 µM), usual class: inhibitors; 390,000 compounds, 1% hits
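Fluorescent replication assay read twice, at 0 min and 10 min after adding 50 nM (final) substrate. Enzyme (10 nM) and compounds were first incubated 15 min at room temperature; enzyme-free buffer wells were negative controls.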
WRN inhibitor – blocks human WRN helicase | WRN helicase unwinding, fluorescent forked duplex, kinetic | Potency, µM (highest dose often 114 µM), actives largely listed as inhibitors | 360,000 compounds, 0.46% hits | Q14191; note: nearly all actives have a fitted effect of over 55% in size
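Fluorescence dequenching readout, ex 525 nm/em 598 nm, kinetic mode: forked duplex DNA (100 nM final) with adjacent fluorophore and quencher unwound by WRN (20 nM final) with 2 mM ATP. Compound preincubation 15 min, room temperature.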
Large screens that a line does not name were inactive; ! = a repeat was not active. Unless noted, calls come from the whole dose curve; as a rule, active = well fitted curve in the direction sought with a large enough effect; inconclusive = small, poorly fitted or top-dose-only effect, or another doubt; inactive = no such curve, though single readings can be large; an effect the other way counts as inactive or inconclusive.

Cc1nc2cc(N3CCOCC3)c(NC(=O)C3CC3)cc2c(=O)n1Cc1ccccc1	POLK inh inconclusive, POLH inh 20µM, POLI inh inconclusive
O=C(NN1C(=O)/C(=C\c2ccc(O)c([N+](=O)[O-])c2)SC1=S)c1ccccc1Cl	POLK inh inconclusive, POLB inh inconclusive, PI5P4K alpha inh -78.0, POLH inh inconclusive, POLI inh inconclusive
COc1ccc(N2CCN(S(=O)(=O)c3ccc(-c4cc(C(F)(F)F)on4)s3)CC2)cc1	none (no result: PI5P4K alpha inh, WRN inhibitor)
Cc1ccc(N2C(=O)/C(=C\c3ccco3)SC2=S)cc1	POLK inh 79.4µM, POLB inh 44.7µM, PI5P4K alpha inh inconclusive, POLH inh inconclusive, POLI inh inconclusive, WRN inhibitor inconclusive
Oc1c(Br)cc(Br)cc1/C=N/n1c(-c2ccccc2)n[nH]c1=S	PI5P4K alpha inh -54.1
COc1ccc(CC(=O)OCC(=O)NCc2ccco2)cc1	POLI inh inconclusive (no result: POLB inh)
[O-]c1c[n+](-c2ccc(-[n+]3cc([O-])on3)cc2)no1	POLB inh 7.1µM, PI5P4K alpha inh -56, POLH inh 45µM, POLI inh inconclusive
COc1ccccc1C(=O)Nc1ccnn1C1CCN(C/C=C/c2ccc(F)cc2)CC1	none
CCOc1ccccc1C1C2C(=O)N(c3ccccc3)C(=O)C2ON1c1ccccc1 (stereo unspecified)	POLI inh 56µM (no result: PI5P4K alpha inh)
CCN1CCN(Cc2ccc(NC(=O)c3ccc(C)c(NC(=O)C(=O)c4c[nH]c5ccccc45)c3)cc2C(F)(F)F)CC1	PI5P4K alpha inh -77!, POLI inh inconclusive
Cc1cccc(OCC(=O)Nc2ccccc2C(=O)OCc2cc(=O)n3ccsc3n2)c1	none (no result: PI5P4K alpha inh, WRN inhibitor)
CCOc1ccc(CNC(=O)c2cc3c(s2)-c2ccccc2OC3)cc1	POLB inh 31.6µM, POLI inh inconclusive (no result: PI5P4K alpha inh, WRN inhibitor)
O=C(CCC1CCCC1)NNC(=O)c1cc2ccccc2cc1O	POLB inh 50µM, POLI inh inconclusive
COCCNC(=O)/C(C#N)=C/c1cccc(/C=C(\C#N)C(=O)NCCOC)c1	none
O=C(CCl)c1ccc2[nH]c(=O)oc2c1	POLH inh 44.7µM, POLI inh inconclusive
Nc1ncnc2c1nc(Sc1ccc(Cl)cc1)n2[C@H]1OC2COP(=O)(O)O[C@@H]2C1O (stereo partly specified)	none (no result: POLB inh, PI5P4K alpha inh, POLH inh, POLI inh, WRN inhibitor)
Cc1c(C(=O)O)cccc1-c1ccc(/C=C2/NC(=O)N(c3ccccc3)C2=O)o1	POLK inh inconclusive, POLB inh 18µM, POLH inh 22µM, POLI inh inconclusive
Cc1ccc2nc(C)cc(N/N=C/c3cccc(O)c3)c2c1	none
CCC1Sc2ccc(S(=O)(=O)CCC(=O)Nc3c(Cl)cc(OC)cc3OC)cc2NC1=O (stereo unspecified)	POLB inh 79µM, POLH inh inconclusive
O=C(O)c1cc(NCc2cc(O)ccc2O)ccc1O	POLK inh 50.1µM, POLI inh 17.8µM (no result: POLB inh, PI5P4K alpha inh, POLH inh, WRN inhibitor)
Cc1cc(Cl)n2c(nc3ccccc32)c1C#N	POLB inh 89µM, POLH inh 40µM, POLI inh 22µM, WRN inhibitor inconclusive
C/C(=N/NS(=O)(=O)c1ccccc1)c1c[nH]c2ccccc12	POLI inh 89µM
COc1cc(OC)c(NC(=O)C(C)n2nc(-c3ccc(C)cc3)c3c(c2=O)CCCC3)cc1Cl (stereo unspecified)	none (no result: PI5P4K alpha inh, WRN inhibitor)
CCOc1cc(/C=C2/NC(=O)NC2=O)cc(Br)c1OCc1ccc(C(=O)O)cc1	POLB inh 25µM, PI5P4K alpha inh inconclusive, POLH inh inconclusive, POLI inh inconclusive, WRN inhibitor inconclusive
N#C/C(=C/c1ccc(Cl)cc1)c1nc(-c2ccc(Br)cc2)cs1	POLI inh inconclusive (no result: PI5P4K alpha inh, WRN inhibitor)
COc1ccc(C(=O)Nc2c(N)nc(SCC(=O)Nc3ccc(NC(C)=O)cc3)[nH]c2=O)cc1	POLK inh inconclusive, POLB inh 35µM, POLH inh inconclusive, POLI inh 79µM
O=C(Cc1ccc(OCc2ccccc2)cc1)NO	none (no result: POLB inh, PI5P4K alpha inh, POLH inh, WRN inhibitor)
COC(=O)c1ccc([C@H]2Nc3ccc(S(=O)(=O)Nc4ccc(C)cc4)cc3[C@H]3C=CC[C@H]32)cc1	POLB inh inconclusive, POLH inh inconclusive, POLI inh inconclusive (no result: PI5P4K alpha inh, WRN inhibitor)
O=c1c(-c2ccc(Br)cc2)coc2c(CN3CCCCC3)c(O)ccc12	none
COc1cc(C(c2c(C)[nH][nH]c2=O)c2c(C)[nH][nH]c2=O)ccc1OC(C)C	none
Cc1ccc(CCNC(=O)C2CC(=O)N(CCc3ccc(C)cc3)C2)cc1 (stereo unspecified)	none (no result: PI5P4K alpha inh, WRN inhibitor)
NC(=O)N(CCC(=O)O)c1ccccc1	POLB inh 20µM, POLH inh inconclusive
N/C(=N\OC(=O)c1cccc2ccccc12)c1cccc([N+](=O)[O-])c1	POLB inh 50µM, POLI inh inconclusive (no result: PI5P4K alpha inh)
O=[N+]([O-])c1ccc2c(c1)C=C/C2=C/c1ccccc1	POLI inh inconclusive (no result: POLB inh, PI5P4K alpha inh, POLH inh, WRN inhibitor)
O=C(Nc1ccc(Br)cc1)c1cc([N+](=O)[O-])cc([N+](=O)[O-])c1	none
O=C(c1cc(-c2ccco2)nn1-c1cccc(Cl)c1)N1CCCCC1	POLK inh inconclusive, POLB inh inconclusive, PI5P4K alpha inh -81.6, POLH inh 17.8µM, POLI inh inconclusive, WRN inhibitor 56.2µM
O=c1[nH]c2ccc(S(=O)(=O)N3CCN(c4ccccc4)CC3)cc2[nH]c1=O	POLK inh inconclusive, POLB inh 44.7µM, POLH inh 79.4µM, POLI inh 39.8µM, WRN inhibitor inconclusive (no result: PI5P4K alpha inh)
O=c1c(C(c2ccc(Cl)cc2)c2c(O)nc3n(c2=O)CCS3)c(O)nc2n1CCS2	POLK inh inconclusive, PI5P4K alpha inh inconclusive, POLH inh 89.1µM, POLI inh inconclusive
c1ccc(SC23CCCCN(CCC2)C32OCCO2)cc1 (stereo unspecified)	none (no result: POLK inh, POLB inh, POLH inh, POLI inh)
CN(C)c1ccc(S(=O)(=O)NCC(=O)NCCC2=CCCCC2)cc1[N+](=O)[O-]	none (no result: POLB inh)
O=C1Nc2ccccc2Oc2cc([N+](=O)[O-])cc(Oc3ccccc3)c21	POLB inh inconclusive, POLH inh inconclusive, POLI inh inconclusive, WRN inhibitor inconclusive
COc1cc(C2NC(=O)NC(c3ccccc3)=C2C(C)=O)cc(Cl)c1OCC(=O)O (stereo unspecified)	POLH inh 28µM
CC(C)(C)n1ncc2c(=O)n(Cc3cccc(OC(F)F)c3)cnc21	none (no result: POLB inh, PI5P4K alpha inh, POLH inh, WRN inhibitor)
CC1=C(C(=O)OC(C)C)C(c2ccc(C)o2)C(C(=O)OC(C)C)=C(C)N1	none
CCc1cc(Cn2nc(-c3ccccc3)cc2C(=O)NCc2cccc(Br)c2)on1	none (no result: POLB inh)
Cc1ccc(NC(=O)C2CCCN2S(=O)(=O)c2cccc3nsnc23)c(Br)c1 (stereo unspecified)	none (no result: PI5P4K alpha inh, WRN inhibitor)
CC(=O)C1=C(c2ccccc2)NC(=S)NC1c1ccc(O)c(O)c1 (stereo unspecified)	POLB inh 4µM, POLH inh inconclusive, POLI inh 18µM
Cc1ccc(S(=O)(=O)ON2C(=O)c3ccccc3C2=O)c(C)c1	WRN inhibitor 45µM
O=C(Cn1ncc2c3ccccc3n(Cc3cccc(Cl)c3)c2c1=O)NC1CCCCCC1	POLB inh 13µM, POLH inh inconclusive, POLI inh inconclusive (no result: PI5P4K alpha inh, WRN inhibitor)
O=C1C(Nc2ccc(O)cc2)=C/C(=N/S(=O)(=O)c2cccs2)c2ccccc21	POLH inh inconclusive, POLI inh 6.31µM

Screening data from PubChem.
